This is a sample that favours compounds with a hit; in the whole collection about 6.7% have one here.
Pf Dd2 inh: P. falciparum Dd2 growth inhibition | SYBR Green, 72 h; stronger effect = lower value | activity change, % at 10 µM | 2.3% of 94,000 active | AID 1159554; in the data active = activity change below about -80%; inconclusive = no clear call, values can overlap the other calls
C diff growth: inhibitors of Clostridium difficile growth; Clostridium difficile clinical isolate growth, OD600, 24 h; stronger effect = lower value; growth activity, negative = inhibition, % at 16 µg/mL (by protocol); 0.25% of 86,000 active; AID 1259249;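 active = mean growth activity at or below -80% and every replicate also at or below -80%; inconclusive = mean at or below -80% but some replicate above -80%; inactive = mean growth activity above -80%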
T cruzi growth-1: blocks T. cruzi growth in NIH3T3 culture; inhibition, % at 8.34 µM; T. cruzi beta-gal in NIH3T3, GalScreen luminescence, 90 h; AID 624255; 5.9% of 77,000 active;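 active = mean inhibition above about 93%, with at least 55% of replicates each passing it, limit read from the data, passing the limit was not always enough; inconclusive = only one of those two conditions holds; inactive = neither condition holds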
T cruzi growth-2: inhibitors of T. cruzi proliferation. T. cruzi beta-gal in NIH3T3, GalScreen luminescence, 90 h. inhibition, % at 8.35 µM. 72% of 5,600 active. AID 651739. shares compounds with T cruzi growth-1;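 active = mean replicate inhibition above about 95% and at least 55% of replicates individually reaching it, limit read from the data; inconclusive = only one of the two criteria is met; inactive = neither criterion is met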
T cruzi growth-3: blocks T. cruzi growth in NIH3T3 host cells; shares compounds with T cruzi growth-1; T. cruzi beta-gal in NIH3T3, GalScreen luminescence, 90 h; inhibition, % at 2.09 µM; 21% of 5,600 active; AID 651740;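 active = mean inhibition above about 95%, with at least 55% of replicates also reaching it, limit read from the data; inconclusive = meets just one of the two conditions; inactive = meets neither condition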
NIH3T3 tox: cytotoxicity in mouse NIH/3T3 fibroblasts; shares compounds with T cruzi growth-1; NIH/3T3 viability, CellTiter-Glo ATP luminescence, 90 h; cytotoxicity (signal decrease), % at 8.35 µM; 14% of 5,600 active; AID 651742;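 active = mean signal decrease across replicates above about 35% based on untreated-well scatter, with enough replicates individually passing, limit read from the data; inconclusive = no rule stated though some were filed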
3T3 cytotox 2: cytotoxicity in mouse NIH/3T3 fibroblasts | 56% of 5,600 active | inhibition, % at 24.9 µM | shares compounds with T cruzi growth-1 | NIH/3T3 viability, CellTiter-Glo ATP luminescence, 90 h;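 active = mean loss of cell viability signal at or above a set limit, and enough replicates individually reaching it; inconclusive = meets only the mean limit or only the replicate share; inactive = meets neither condition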
Numbers stand for hits; 0 = inactive; ? = inconclusive; - = no result shown; ! = not confirmed by another sample.

SMILES | Pf Dd2 inh | C diff growth | T cruzi growth-1 | T cruzi growth-2 | T cruzi growth-3 | NIH3T3 tox | 3T3 cytotox 2
CO[C@@H]1CN(C)C(=O)c2ccc(NS(=O)(=O)c3ccc(C)cc3)cc2OC[C@@H](C)N(C(=O)NC(C)C)C[C@@H]1C | - | - | 0 | - | - | - | -
CNC[C@@H]1Oc2ccc(N)cc2C(=O)N([C@H](C)CO)C[C@H]1C | 0 | 0 | 0 | - | - | - | -
Cc1ccc(S(=O)(=O)Nc2ccc3c(c2)C(=O)N([C@H](C)CO)C[C@@H](C)[C@H](CN(C)S(=O)(=O)c2ccccc2)OCCCC[C@@H](C)O3)cc1 | 0 | 0 | 107 | 106 | 0 | 0 | 0
COc1ccc(-c2ccc3c(c2)[C@@H]2[C@@H](CCN2C(=O)NC(C)C)[C@H](CO)N3C)cc1 | 0 | 0 | 0 | - | - | - | -
CN(C)CC(=O)N[C@@H]1CC[C@H](CCn2cc(C3CC3)nn2)O[C@@H]1CO | 0 | 0 | - | - | - | - | -
C[C@@H]1CN([C@@H](C)CO)S(=O)(=O)c2ccc(C#C[C@@H](C)O)cc2O[C@H]1CN(C)Cc1cccnc1 | 0 | 0 | 0 | - | - | - | -
C[C@@H]1CN([C@H](C)CO)C(=O)c2cc(-c3cccc(F)c3)cnc2O[C@H]1CN(C)C(=O)C1CCCCC1 | 0 | 0 | 0 | - | - | - | -
C[C@@H]1CN([C@@H](C)CO)C(=O)c2cc(NC(=O)Cc3cn(C)c4ccccc34)ccc2O[C@H]1CN(C)Cc1ccc(Cl)c(Cl)c1 | 0 | - | ? | 105 | 0 | 0 | 0
COc1ccc(S(=O)(=O)N2CC[C@@H]3[C@H]2c2cc(C#Cc4ccccc4OC)ccc2N[C@@H]3CO)cc1 | -83.3 | 0 | 107.4 | 105.7 | 110.5 | 0 | 0
CN(C)C(=O)c1ccc(-c2ccc([C@@H]3[C@@H](CO)N4CCCCN(C(=O)C5CCC5)C[C@H]34)cc2)cc1 | 0 | 0 | 0 | - | - | - | -
CC=Cc1ccc2n(c1=O)C[C@@H]1[C@@H](CO)[C@H](C(=O)NCCC)[C@H]2N1CC1CCOCC1 (mixture of isomers) | 0 | 0 | 0 | - | - | - | -
C[C@H]1CN([C@@H](C)CO)C(=O)c2cccc(NS(=O)(=O)c3cn(C)cn3)c2O[C@H]1CN(C)S(=O)(=O)c1ccccc1 | 0 | 0 | 0 | - | - | - | -
C[C@H]1CN([C@@H](C)CO)C(=O)c2cccc(NS(=O)(=O)c3ccccc3)c2O[C@@H]1CN(C)S(=O)(=O)c1cccs1 | 0 | 0 | 0 | - | - | - | -
CO[C@H]1CN(C)C(=O)c2ccc(NC(=O)C3CCOCC3)cc2OC[C@@H](C)N(C(=O)c2ccccc2)C[C@H]1C | 0 | - | 0 | - | - | - | -
COCC(=O)Nc1ccc2c(c1)C(=O)N(C)C[C@H](OC)[C@@H](C)CN(C(=O)CC1CC1)[C@@H](C)CO2 | 0 | - | 0 | - | - | - | -
O=C(C[C@H]1CC[C@H](NC(=O)C2CCC2)[C@@H](CO)O1)NC1CCCCC1 | - | 0 | - | - | - | - | -
COc1ccc(S(=O)(=O)N(C)C[C@H]2OCCCC[C@H](C)Oc3ccc(NS(=O)(=O)c4ccccc4)cc3C(=O)N([C@@H](C)CO)C[C@@H]2C)cc1 | - | 0 | 0 | - | - | - | -
Cc1cccc(S(=O)(=O)N2C[C@H](O)COC[C@@H]3O[C@H](CC(=O)Nc4ccc(-c5ccccc5)cc4)CC[C@H]32)c1 | 0 | 0 | 111.7 | 101.8 | 106.6 | 0 | 0
O=C(N[C@H]1C=C[C@H](CC(=O)N2CCCCC2)O[C@@H]1CO)c1ccccn1 | 0 | - | 0 | - | - | - | -
COCC#Cc1ccc2c(c1)O[C@H](CN(C)Cc1ccccc1F)[C@H](C)CN([C@@H](C)CO)S2(=O)=O | 0 | 0 | 0 | - | - | - | -
C[C@@H]1CCCCO[C@@H](CN(C)CC2CC2)[C@@H](C)CN([C@H](C)CO)C(=O)c2cc(NS(=O)(=O)c3ccc(Cl)cc3)ccc2O1 | 0 | 0 | 0 | - | - | - | -
C[C@@H]1CN([C@H](C)CO)C(=O)c2cc(NS(=O)(=O)c3ccc(Cl)cc3)ccc2O[C@@H](C)CCCCO[C@@H]1CN(C)S(=O)(=O)c1cccs1 | 0 | 0 | 101 | 116 | 0 | 0 | 0
COc1ccc(CN(C)C[C@H]2OCCCC[C@@H](C)Oc3ccc(NS(=O)(=O)c4ccc(F)cc4)cc3C(=O)N([C@H](C)CO)C[C@@H]2C)cc1 | 0 | 0 | 0 | - | - | - | -
O=C(C[C@@H]1CC[C@H]2[C@@H](COC[C@@H](O)CN2S(=O)(=O)c2ccccc2)O1)Nc1ccccc1 | 0 | 0 | 0 | - | - | - | -
COCC(=O)Nc1ccc2c(c1)C(=O)N(C)[C@H]1CC[C@@H](CC(=O)NCc3ccccc3Cl)O[C@H]1CO2 | 0 | 0 | 0 | - | - | - | -
SMILES | Pf Dd2 inh | C diff growth | T cruzi growth-1 | T cruzi growth-2 | T cruzi growth-3 | NIH3T3 tox | 3T3 cytotox 2
N#C[C@@H]1[C@H](c2ccc(-c3ccccc3)cc2)[C@H](CO)N1C(=O)Cc1ccccc1 | 0 | 0 | ? | 102.9 | 0 | 0 | 0
COc1cccc(S(=O)(=O)N(C)C[C@H]2OCc3ccccc3-c3ccccc3C(=O)N([C@H](C)CO)C[C@@H]2C)c1 | 0 | 0 | ? | 0 | 0 | 0 | 0
CCCNC(=O)N(C)C[C@@H]1Oc2ncc(C3=CCCCC3)cc2C(=O)N([C@@H](C)CO)C[C@@H]1C | 0 | 0 | 0 | - | - | - | -
C[C@@H]1CCCCO[C@@H](CN(C)CC2CCCCC2)[C@H](C)CN([C@@H](C)CO)C(=O)c2cc(NS(=O)(=O)c3ccc(Cl)cc3)ccc2O1 | 0 | 0 | 102 | 105 | 0 | 0 | 106
C[C@H](CO)N1C[C@H](C)[C@H](CN(C)C(=O)Cc2cccnc2)Oc2ncc(-c3cncnc3)cc2C1=O | 0 | 0 | 0 | - | - | - | -
COc1cccc(NC(=O)N(C)C[C@@H]2Oc3ncc(C#Cc4ccccc4)cc3C(=O)N([C@@H](C)CO)C[C@H]2C)c1 | 0 | 0 | 117.7 | 111.0 | 102.7 | 0 | 0
C[C@@H]1CN([C@@H](C)CO)C(=O)Cc2cc(N(C)C)ccc2O[C@H]1CN(C)CC1CC1 | 0 | 0 | 0 | - | - | - | -
C[C@@H]1CN([C@@H](C)CO)C(=O)c2cc(C#Cc3ccccc3)cnc2O[C@@H]1CN(C)C(=O)c1ccccc1F | 0 | 0 | 0 | - | - | - | -
N#C[C@@H]1[C@@H](c2ccc(C#Cc3ccccc3F)cc2)[C@H](CO)N1C(=O)C1CC1 | 0 | 0 | 104 | 103 | 0 | 0 | 0
O=C(C[C@@H]1C[C@@H]2c3cc(NC(=O)NC4CCCC4)ccc3O[C@@H]2[C@H](CO)O1)NCCc1ccccc1 | 0 | 0 | - | - | - | - | -
C[C@H](CO)N1C[C@H](C)[C@H](CN(C)C(=O)Nc2ccc(F)cc2)Oc2ncc(C#Cc3cccc(F)c3)cc2C1=O | 0 | 0 | ? | 0 | 0 | 74.7 | 104.5
Cc1ccc(S(=O)(=O)N(C)C[C@@H]2Oc3ncc(C#Cc4cccc(F)c4)cc3C(=O)N([C@H](C)CO)C[C@@H]2C)cc1 | 0 | 0 | 121 | 99 | 0 | ? | 52
CC(C)C#Cc1ccc([C@@H]2[C@@H](CO)N3CCCCN(S(=O)(=O)Cc4ccccc4)C[C@@H]23)cc1 | 0 | 0 | 101 | 105 | 0 | 37 | 104
O=C(C[C@H]1C[C@@H]2c3cc(NC(=O)Nc4ccccc4F)ccc3O[C@@H]2[C@H](CO)O1)NCc1ccccn1 | 0 | 0 | 108.8 | 0 | 0 | 0 | 0
CCCNC(=O)Nc1ccc2c(c1)C(=O)N(C)C[C@@H](OC)[C@@H](C)CN(C(=O)C1CCOCC1)[C@@H](C)CO2 | 0 | - | 0 | - | - | - | -

Source: PubChem
